# Results: the supplement of paper PMC10849652
# The full data set covers some 7,900 targets. This sample favours those with a hit. About 0.6% of all pairs of compound and target were hits. Values without a mark were called inactive.
# How the values were obtained:
# Experiment in all cases: log2 fold change, soluble protein after heating vs DMSO (PISA); higher = thermal stabilisation; K562 cells, 10 uM, 30 min; active = over 0.2 and 3.5 SD of the protein, either way, in both replicates (recomputed)
# erlotinib = compound: C#Cc1cccc(Nc2ncnc3cc(OCCOC)c(OCCOC)cc23)c1 [erlotinib]
# Summary of the method: (§1)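 Soluble protein was quantified by TMTpro 16plex LC-MS/MS after channel sums were equalised. It was obtained as the supernatant after 21,000xg for 90 min from pooled aliquots of K562 cells (2×10^6 cells/mL, 10 μM compound, 30 min) heated for 3 min across 48°C-58°C and extracted in PBS with 0.5% NP-40 at 4°C. Thermal stability values are relative to control samples and come from duplicates. They are given as log2 fold changes.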
# [1] = compound: C/C(=N\NC(=O)C1=CC(=CC=C1)S(=O)(=O)N2CCOCC2)/C3=C(C=CC(=C3)Cl)O
# Summary of the method: as §1
# [2] = compound: C1=CC(=C(C=C1Cl)C2=NC3=NC=CN=C3C(=N2)NC4=CC=NC=C4)F
# Summary of the method: as §1
# [3] = compound: C1=CC(=CC=C1C2=NC3=C(N2)C=C(C=C3)C(=O)N)OC4=CC=C(C=C4)Cl
# Summary of the method: as §1
# [4] = compound: C1=CC2=C(C=CC(=C2)/C=C\3/C(=O)NC(=NCC4=CC=CS4)S3)N=C1
# Summary of the method: as §1
# [5] = compound: C1=CC2=NC=CN=C2C=C1/C=C/3\C(=O)NC(=O)S3
# Summary of the method: as §1
# [6] = compound: C1=CC=C(C=C1)C2=NC(=C(N2)C3=CC=NC=C3)C4=CC(=C(C=C4)Cl)O
# Summary of the method: as §1
# [7] = compound: C1=CC=C2C(=C1)C3=NNC4=CC=CC(=C43)C2=O
# Summary of the method: as §1
# [8] = compound: C1CCN(C1)C(=O)NC2=CC=CC(=C2)NC3=NC=C(C(=N3)NCCC4=CN=CN4)Br
# Summary of the method: as §1
# [9] = compound: C1CN(CCC1(CC2=CC=C(C=C2)Cl)N)C3=NC=NC4=C3C=CN4
# Summary of the method: as §1
# Chain of UniProt Q71RC2 (Q71RC2 whole entry, looked up): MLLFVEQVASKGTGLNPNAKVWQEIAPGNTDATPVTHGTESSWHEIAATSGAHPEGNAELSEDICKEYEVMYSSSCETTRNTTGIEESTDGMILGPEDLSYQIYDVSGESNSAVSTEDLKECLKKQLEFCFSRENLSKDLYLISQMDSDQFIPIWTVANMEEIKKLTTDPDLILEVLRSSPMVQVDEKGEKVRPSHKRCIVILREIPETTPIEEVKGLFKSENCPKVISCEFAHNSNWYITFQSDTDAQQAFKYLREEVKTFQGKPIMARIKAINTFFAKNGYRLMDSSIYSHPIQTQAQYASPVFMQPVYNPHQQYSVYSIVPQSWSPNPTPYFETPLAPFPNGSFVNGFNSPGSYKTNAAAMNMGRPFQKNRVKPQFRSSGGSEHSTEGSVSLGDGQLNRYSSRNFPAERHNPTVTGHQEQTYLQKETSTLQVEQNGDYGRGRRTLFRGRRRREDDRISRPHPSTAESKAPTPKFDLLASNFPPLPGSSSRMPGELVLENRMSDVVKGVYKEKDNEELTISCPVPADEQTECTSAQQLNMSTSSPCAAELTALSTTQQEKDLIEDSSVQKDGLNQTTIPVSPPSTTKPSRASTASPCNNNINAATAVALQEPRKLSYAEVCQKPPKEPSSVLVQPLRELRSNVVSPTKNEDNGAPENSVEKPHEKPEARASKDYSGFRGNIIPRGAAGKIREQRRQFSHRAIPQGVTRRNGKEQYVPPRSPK
# Chain of UniProt P36507 (P36507 whole entry, looked up): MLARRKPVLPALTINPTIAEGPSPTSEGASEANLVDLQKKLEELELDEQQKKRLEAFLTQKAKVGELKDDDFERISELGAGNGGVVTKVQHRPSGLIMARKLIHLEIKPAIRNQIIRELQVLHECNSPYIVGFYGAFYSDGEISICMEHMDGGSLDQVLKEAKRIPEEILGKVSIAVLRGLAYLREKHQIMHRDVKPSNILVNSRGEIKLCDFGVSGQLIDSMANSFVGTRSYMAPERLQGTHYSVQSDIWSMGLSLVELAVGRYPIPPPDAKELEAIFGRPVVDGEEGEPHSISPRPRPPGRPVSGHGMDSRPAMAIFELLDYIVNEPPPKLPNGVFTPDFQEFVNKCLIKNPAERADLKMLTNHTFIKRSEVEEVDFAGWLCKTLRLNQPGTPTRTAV
# Chain of UniProt P14174 (P14174 whole entry, looked up): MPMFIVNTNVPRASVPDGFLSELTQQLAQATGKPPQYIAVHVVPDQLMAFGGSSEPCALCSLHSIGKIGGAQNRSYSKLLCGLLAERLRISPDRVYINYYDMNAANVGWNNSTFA
# Chain of UniProt P43362 (P43362 whole entry, looked up): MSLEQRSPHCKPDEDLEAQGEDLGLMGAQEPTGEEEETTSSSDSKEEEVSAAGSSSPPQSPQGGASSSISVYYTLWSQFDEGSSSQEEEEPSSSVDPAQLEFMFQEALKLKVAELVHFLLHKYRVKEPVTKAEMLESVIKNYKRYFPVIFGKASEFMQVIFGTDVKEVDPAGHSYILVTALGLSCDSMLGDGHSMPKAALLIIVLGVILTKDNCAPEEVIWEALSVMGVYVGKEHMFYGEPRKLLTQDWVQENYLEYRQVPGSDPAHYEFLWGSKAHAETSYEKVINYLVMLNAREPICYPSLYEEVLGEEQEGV
# Chain of UniProt Q9NVH2 (Q9NVH2 whole entry, looked up): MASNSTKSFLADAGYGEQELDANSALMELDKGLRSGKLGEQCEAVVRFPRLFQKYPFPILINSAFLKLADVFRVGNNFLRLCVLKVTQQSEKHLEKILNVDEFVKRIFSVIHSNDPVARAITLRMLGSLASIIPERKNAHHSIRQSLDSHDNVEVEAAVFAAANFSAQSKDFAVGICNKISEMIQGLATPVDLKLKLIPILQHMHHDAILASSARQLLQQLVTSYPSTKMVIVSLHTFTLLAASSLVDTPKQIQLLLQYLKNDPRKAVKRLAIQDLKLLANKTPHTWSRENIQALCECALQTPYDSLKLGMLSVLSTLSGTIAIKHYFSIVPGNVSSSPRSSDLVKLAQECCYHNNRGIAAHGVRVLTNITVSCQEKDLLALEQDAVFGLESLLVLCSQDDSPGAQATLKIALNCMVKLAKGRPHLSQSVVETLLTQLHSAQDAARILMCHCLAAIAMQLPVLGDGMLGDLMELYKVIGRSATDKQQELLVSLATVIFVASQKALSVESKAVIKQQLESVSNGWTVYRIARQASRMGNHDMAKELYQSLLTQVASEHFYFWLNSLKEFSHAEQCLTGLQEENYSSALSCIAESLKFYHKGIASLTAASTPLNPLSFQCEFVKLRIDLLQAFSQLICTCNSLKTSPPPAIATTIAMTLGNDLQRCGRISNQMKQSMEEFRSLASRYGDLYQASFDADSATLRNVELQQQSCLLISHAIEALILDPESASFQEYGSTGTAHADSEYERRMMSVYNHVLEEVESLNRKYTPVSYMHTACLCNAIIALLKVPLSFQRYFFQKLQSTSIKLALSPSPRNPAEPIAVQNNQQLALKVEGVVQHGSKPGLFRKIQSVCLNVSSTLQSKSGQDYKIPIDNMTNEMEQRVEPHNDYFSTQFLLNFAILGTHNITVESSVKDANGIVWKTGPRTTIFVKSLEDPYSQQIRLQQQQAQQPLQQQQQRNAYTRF
# Chain of UniProt O95140 (O95140 whole entry, looked up): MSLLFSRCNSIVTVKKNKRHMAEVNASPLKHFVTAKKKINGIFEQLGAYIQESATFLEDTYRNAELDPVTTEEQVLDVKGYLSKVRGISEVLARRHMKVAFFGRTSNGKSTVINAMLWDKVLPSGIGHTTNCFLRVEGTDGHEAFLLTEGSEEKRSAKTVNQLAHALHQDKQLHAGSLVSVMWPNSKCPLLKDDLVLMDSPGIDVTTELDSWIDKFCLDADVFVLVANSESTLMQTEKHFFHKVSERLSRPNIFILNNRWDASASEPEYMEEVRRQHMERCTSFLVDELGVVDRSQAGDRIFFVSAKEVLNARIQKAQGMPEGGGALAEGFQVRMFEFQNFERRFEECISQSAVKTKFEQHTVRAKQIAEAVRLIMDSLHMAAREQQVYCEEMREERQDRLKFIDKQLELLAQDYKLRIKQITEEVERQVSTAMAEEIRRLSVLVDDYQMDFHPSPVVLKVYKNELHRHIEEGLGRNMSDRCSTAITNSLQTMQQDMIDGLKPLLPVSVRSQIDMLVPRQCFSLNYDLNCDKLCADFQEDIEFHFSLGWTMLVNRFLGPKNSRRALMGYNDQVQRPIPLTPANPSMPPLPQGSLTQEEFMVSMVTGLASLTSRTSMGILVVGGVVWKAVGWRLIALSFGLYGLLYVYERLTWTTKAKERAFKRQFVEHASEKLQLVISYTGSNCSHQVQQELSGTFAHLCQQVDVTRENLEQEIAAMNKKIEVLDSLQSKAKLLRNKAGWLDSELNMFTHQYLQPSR
# Chain of UniProt Q8WWC4 (Q8WWC4 whole entry, looked up): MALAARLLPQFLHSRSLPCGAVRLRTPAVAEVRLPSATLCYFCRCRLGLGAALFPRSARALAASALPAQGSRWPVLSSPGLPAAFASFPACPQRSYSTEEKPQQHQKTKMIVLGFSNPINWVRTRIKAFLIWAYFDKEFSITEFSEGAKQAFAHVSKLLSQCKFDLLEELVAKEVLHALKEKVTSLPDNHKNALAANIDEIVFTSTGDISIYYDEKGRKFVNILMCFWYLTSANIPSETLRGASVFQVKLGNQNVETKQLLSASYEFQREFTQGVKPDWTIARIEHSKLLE
# Chain of UniProt O43513 (O43513 whole entry, looked up): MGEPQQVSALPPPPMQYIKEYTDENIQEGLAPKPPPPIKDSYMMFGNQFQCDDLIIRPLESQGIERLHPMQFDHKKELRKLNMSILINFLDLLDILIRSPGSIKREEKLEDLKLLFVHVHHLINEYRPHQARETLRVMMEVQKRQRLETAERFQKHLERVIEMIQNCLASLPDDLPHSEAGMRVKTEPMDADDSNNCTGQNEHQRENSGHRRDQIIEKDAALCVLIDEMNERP
# Chain of UniProt Q9Y383 (Q9Y383 whole entry, looked up): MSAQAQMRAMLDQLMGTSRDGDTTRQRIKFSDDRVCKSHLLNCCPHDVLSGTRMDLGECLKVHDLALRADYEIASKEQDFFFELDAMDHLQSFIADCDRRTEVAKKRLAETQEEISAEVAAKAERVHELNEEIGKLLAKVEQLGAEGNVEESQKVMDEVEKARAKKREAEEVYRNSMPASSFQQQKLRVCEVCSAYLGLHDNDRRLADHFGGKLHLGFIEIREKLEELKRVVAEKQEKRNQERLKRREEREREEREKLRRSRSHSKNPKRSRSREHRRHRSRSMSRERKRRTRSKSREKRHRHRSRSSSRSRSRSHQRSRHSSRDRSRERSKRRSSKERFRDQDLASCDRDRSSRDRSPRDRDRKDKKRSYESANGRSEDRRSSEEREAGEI
# Chain of UniProt Q9UGP4 (Q9UGP4 whole entry, looked up): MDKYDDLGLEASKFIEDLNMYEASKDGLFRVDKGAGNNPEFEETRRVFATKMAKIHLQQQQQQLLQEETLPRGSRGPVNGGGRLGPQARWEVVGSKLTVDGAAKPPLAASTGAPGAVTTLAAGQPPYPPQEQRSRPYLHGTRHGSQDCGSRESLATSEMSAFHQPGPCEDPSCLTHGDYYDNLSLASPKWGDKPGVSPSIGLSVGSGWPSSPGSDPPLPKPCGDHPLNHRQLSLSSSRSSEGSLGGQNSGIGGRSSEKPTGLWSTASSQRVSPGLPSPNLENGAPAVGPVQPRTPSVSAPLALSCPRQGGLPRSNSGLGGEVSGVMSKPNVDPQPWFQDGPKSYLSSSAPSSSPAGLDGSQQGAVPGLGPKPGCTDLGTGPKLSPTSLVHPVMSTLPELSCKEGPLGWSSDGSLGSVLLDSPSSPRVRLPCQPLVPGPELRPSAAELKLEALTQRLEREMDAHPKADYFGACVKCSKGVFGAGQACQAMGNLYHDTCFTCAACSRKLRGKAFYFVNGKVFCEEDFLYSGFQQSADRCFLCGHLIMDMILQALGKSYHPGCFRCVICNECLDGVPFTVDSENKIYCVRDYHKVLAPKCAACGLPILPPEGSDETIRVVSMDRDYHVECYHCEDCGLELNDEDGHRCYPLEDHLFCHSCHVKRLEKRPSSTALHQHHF
Target,log2 fold change (erlotinib),log2 fold change [1],log2 fold change [2],log2 fold change [3],log2 fold change [4],log2 fold change [5],log2 fold change [6],log2 fold change [7],log2 fold change [8],log2 fold change [9]
MED7 (UniProt O43513),0.065,-0.109,0.041,0.053,0.065,0.015,0.017,-0.152,-0.114,0.039
KXD1 (UniProt Q9BQD3),0.069,0.018,0.011,-0.005,0.083,0.024,0.01,0.018,0.022,0.036
LIAS (UniProt O43766),0.068,-0.24 (active),0.011,0.019,0.014,0.007,-0.273,0.009,0.028,0
LONP2 (UniProt Q86WA8),0.07,-0.111,0.263,0.131,-0.021,0.065,0.168,0.067,-0.037,-0.002
LUC7L2 (UniProt Q9Y383),-0.001,0.122,0.013,0.098,-0.218,-0.031,0.008,-0.143,-0.03,-0.072
MAP2K2 (UniProt P36507),0.021,-0.005,0.05,-0.001,0.054,-0.005,-0.058,-0.029,-0.003,0.016
LRPPRC (UniProt P42704),0.265,0.526,0.002,-0.255,0.204,-0.148,0.185,-0.223,-0.133,-0.197
MIEN1 (UniProt Q9BRT3),0.023,0.048,0.046,-0.02,0.033,0.099,0.035,-0.065,0.024,-0.076
KLHDC4 (UniProt Q8TBB5),-0.066,-0.075,-0.174,-0.013,0.077,-0.123,-0.081,0.07,-0.113,0.119
INTS7 (UniProt Q9NVH2),0.39,0.067,-0.016,0.046,-0.175,0.036,-0.081,0.022,-0.091,-0.009
LARP4 isoform 4 (UniProt Q71RC2),0.015,0.007,-0.123,0.055,0.086,0.002,-0.028,-0.044,-0.004,-0.035
LSS (UniProt P48449),0.293,0.073,-0.029,0.051,0.128,0.069,-0.005,0.081,0.005,0.089
MAPKAPK5 (UniProt Q8IW41),0.249 (active),-0.249,0.024,-0.087,0.019,0.052,0.043,0.025,-0.033,0.012
LTO1 (UniProt Q8WV07),-0.095,0.072,0.032,0.059,0.002,0.089,-0.035,-0.052,-0.032,0.169
MAIP1 (UniProt Q8WWC4),-0.02,0.006,-0.012,0.002,0.02,0.042,0.066,0.037,-0.024,0.012
ILRUN (UniProt Q9H6K1),-0.009,0.069,-0.033,0.027,0.075,0.043,-0.06,-0.063,0.028,0.041
MAGEA9 (UniProt P43362),0.05,0.032,0.001,0.076,-0.07,0.074,-0.021,-0.058,-0.191,0.018
LMNB2 (UniProt Q03252),0.027,0.062,0.001,0.025,-0.042,0.099,-0.066,-0.186,-0.167,0.001
MFN2 (UniProt O95140),0.027,0.049,0.007,-0.001,0.026,0.008,0.041,-0.003,-0.016,-0.019
LYPLA2 (UniProt O95372),-0.008,0.021,0.345 (active),-0.01,0.081,0.097,0.14,-0.016,-0.084,-0.122
ILKAP (UniProt Q9H0C8),0.096,0.26,0.071,-0.02,0.126,0.011,0.022,0.088,-0.092,-0.076
MIF (UniProt P14174),0.058,0.128,0.368 (active),0.033,-0.07,0.034,-0.037,-0.069,-0.057,-0.029
LPGAT1 (UniProt Q92604),-0.005,0.022,0.201,-0.274,0.183,0.098,-0.043,-0.025,0.017,0.115
MAP2K1 (UniProt Q02750),-0.012,0.001,0.037,-0.001,0.074,0.014,-0.028,-0.005,-0.002,-0.003
IMMT isoform 4 (UniProt Q16891),-0.027,0.026,0.057,-0.006,-0.021,0.011,0.012,0.001,0.012,-0.013
LARP1 (UniProt Q6PKG0),-0.051,0.002,-0.11,0.085,-0.025,-0.001,-0.081,-0.067,0.046,-0.172
MCL1 (UniProt Q07820),-0.225,0,-0.037,-0.01,-0.057,0.027,-0.121,-0.161,-0.039,0
MICU2 (UniProt Q8IYU8),-0.013,-0.013,-0.06,-0.002,-0.038,-0.015,0.103,0.018,0.045,-0.042
LIMD1 (UniProt Q9UGP4),0.017,0.058,0.062,-0.019,-0.01,0.077,0.013,0.006,-0.045,0.042
